Screens: PubChem BioAssay, Center for Chemical Genomics, University of Michigan
Dicer inh: inhibitors of Dicer pre-microRNA processing, primary screen, biochemical, cat-ELCCA, chemiluminescence; cat-ELCCA pre-miR-21 Dicer processing; hits give high values; Endoribonuclease Dicer (Homo sapiens), Q9UPY3; 47,000 compounds, 6% hits; z-score at 25 µM; in the data active = z-score above about 3, passing the limit was not always enough;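 also: plate controls were vehicle for no effect and no enzyme for full effect; higher signal means more uncleaved substrate so more Dicer inhibition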
Target sequence (Q9UPY3 whole entry, looked up): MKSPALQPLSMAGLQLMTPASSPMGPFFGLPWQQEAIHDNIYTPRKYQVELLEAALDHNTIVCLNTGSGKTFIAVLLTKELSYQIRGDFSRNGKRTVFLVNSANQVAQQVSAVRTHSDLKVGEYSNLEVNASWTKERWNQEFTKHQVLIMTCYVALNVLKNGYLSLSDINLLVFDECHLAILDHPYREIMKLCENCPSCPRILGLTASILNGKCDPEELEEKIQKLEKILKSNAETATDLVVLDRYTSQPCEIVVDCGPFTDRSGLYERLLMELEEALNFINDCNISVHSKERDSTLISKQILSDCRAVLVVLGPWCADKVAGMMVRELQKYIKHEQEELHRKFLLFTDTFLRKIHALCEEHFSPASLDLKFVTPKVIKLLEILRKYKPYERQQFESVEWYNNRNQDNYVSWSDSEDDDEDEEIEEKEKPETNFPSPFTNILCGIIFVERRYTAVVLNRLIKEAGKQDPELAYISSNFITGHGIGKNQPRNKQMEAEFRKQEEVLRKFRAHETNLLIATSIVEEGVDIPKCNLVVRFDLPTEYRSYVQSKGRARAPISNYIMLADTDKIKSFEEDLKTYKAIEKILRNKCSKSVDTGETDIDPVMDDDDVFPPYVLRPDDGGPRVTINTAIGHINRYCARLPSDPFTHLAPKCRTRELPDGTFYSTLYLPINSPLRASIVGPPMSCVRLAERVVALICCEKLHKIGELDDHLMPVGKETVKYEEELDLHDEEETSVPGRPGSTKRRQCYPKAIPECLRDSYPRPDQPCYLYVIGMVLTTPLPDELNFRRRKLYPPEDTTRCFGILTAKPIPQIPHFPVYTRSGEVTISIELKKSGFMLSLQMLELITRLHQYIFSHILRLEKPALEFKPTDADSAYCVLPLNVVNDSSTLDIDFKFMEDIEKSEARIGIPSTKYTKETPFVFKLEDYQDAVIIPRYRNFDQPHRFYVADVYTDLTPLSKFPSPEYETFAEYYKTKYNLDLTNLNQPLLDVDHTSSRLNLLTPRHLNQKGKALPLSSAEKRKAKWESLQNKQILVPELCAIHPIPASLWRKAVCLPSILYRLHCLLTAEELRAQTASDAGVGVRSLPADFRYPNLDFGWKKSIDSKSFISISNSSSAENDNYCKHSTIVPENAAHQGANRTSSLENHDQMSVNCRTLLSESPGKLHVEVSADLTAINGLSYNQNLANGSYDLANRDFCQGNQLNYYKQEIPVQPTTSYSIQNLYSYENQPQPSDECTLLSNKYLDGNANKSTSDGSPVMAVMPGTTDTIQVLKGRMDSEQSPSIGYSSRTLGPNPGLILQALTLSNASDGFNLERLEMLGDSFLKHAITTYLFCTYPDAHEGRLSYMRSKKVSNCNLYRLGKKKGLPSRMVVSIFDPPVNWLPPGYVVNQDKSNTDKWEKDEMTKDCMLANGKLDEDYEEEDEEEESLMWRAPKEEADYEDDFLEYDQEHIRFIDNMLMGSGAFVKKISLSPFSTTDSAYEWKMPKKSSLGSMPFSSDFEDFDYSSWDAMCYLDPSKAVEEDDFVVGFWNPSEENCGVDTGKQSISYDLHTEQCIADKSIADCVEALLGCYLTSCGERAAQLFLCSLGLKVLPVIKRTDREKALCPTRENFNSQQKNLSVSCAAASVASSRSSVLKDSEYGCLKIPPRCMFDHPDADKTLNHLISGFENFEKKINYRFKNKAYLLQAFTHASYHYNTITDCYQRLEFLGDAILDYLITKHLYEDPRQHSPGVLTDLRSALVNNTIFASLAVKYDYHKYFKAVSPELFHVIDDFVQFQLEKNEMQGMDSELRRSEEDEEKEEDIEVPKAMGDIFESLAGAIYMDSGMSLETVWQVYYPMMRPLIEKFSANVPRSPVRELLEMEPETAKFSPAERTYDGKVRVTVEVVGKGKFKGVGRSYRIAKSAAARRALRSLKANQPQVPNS
* marks the source's active call; other numbers are inactive results. This is one part of a sample in which hits are shown more often than they occur.

SMILES | Dicer inh
c1ccc(-c2nnc3sc(C4COc5ccccc5O4)nn23)cc1 (centres undefined) | 1.23
CN1CCN(C(=O)CN(c2ccccc2)S(=O)(=O)N(C)C)CC1 | 1.02
Cc1cc(CSC(=N)N)c(C)cc1CSC(=N)N | -7.92
CCc1nnc(NC(=S)NC(=O)c2ccccc2)s1 | -0.73
CCOc1ccccc1NC(=O)Nc1ccc(OC)nc1 | 3.84*
O=C(CN1C(=O)NC2NC(=O)NC21)NC1CCCCC1 (centres undefined) | 3.22*
Cc1ccc2c(c1)C(=O)C(=O)N2CCOc1ccc(Br)cc1 | 0.93
CSc1ccc(C=C2C(=O)OC(C)(C)OC2=O)s1 | 0.88
O=[N+]([O-])c1ccc(CSc2cc(-c3ccccc3)nc3ncnn23)cc1 | -1.79
S=C(Nc1ccc(Cl)cc1)SCc1c(Cl)cccc1Cl | 0.19
Cc1ccc(/C(C#N)=C2C=C(Cl)/C(=N/O)C=C\2Cl)cc1 | 3.76*
CCn1c(SC)nc2ccccc2c1=O | 0.15
O=C1NCCCCC1NS(=O)(=O)c1cccs1 (centres undefined) | -0.93
COc1ccc(OC)c(C(=O)CC2(O)C(=O)N(C(C)C)c3ccccc32)c1 (centres undefined) | 0.57
O=C(Oc1c(-c2ccccc2)c(=O)n2c3c(cccc13)CCC2)c1cccs1 | -1.03
COc1cccc2c1OC(c1ccc(F)cc1)C([N+](=O)[O-])=C2 (centres undefined) | 3.86*
CCOC(=O)c1s/c(=N/N=C(C)C)n(C)c1C | -1.73
CN(C)C(=S)Cc1ccc(Cl)cc1 | 0.76
CN1CCN(Cc2c(O)ccc3c(=O)c(-c4ccccc4)coc23)CC1 | 2.02
CCn1c(/C=C/c2cccc(Br)c2)nc2ccccc2c1=O | 0.11
O=S(=O)(Nc1ccccn1)c1ccc(C(F)(F)F)cc1Cl | -0.2
Cc1cccc(NC(c2ccccc2)c2ccc3ccc(C)nc3c2O)n1 (centres undefined) | 1.67
C=CCn1c(=S)sc2c(=O)n(/N=C/c3ccc(Cl)cc3Cl)c(C)nc21 | -1.78
COc1cc(C2Nc3ccccc3NC3=C2C(=O)CC(c2cccs2)C3)cc(Br)c1O (centres undefined) | 4.57*
CC(C)CNc1nc(Oc2ccc(=O)n(-c3ccccc3)n2)nc(N2CCOCC2)n1 | 3.63*
SMILES | Dicer inh
CCCc1cnc(N2CCN(S(=O)(=O)c3ccc(CNC(=O)c4ccccc4)s3)CC2)nc1 | 1.18
CCCCCC1(C(=O)OCC)CC(C)(c2csc(N)n2)OC1=O (centres undefined) | -0.97
C=CCOc1ccc(/C=N/Nc2nc3c(c(=O)n(C)c(=O)n3C)n2C)cc1 | -3.01
O=C(CSc1nc(O)cc(=O)n1-c1ccccc1F)N1CCc2ccccc21 | 5.53*
CCCCCCCNC(=O)Cn1cnc2c1c(=O)n(C)c(=O)n2C | 4*
O=C(CC1(O)C(=O)N(CCc2ccccc2)c2ccc(Cl)cc21)c1ccccc1O (centres undefined) | 0.65
CCOC(=O)C1=C(C)NC2=C(C(=O)CCC2)C1c1ccc(OC)c(OC)c1 (centres undefined) | -0.59
CC(=O)Oc1ccc(-c2nc3ccc(C(=O)O)cc3s2)cc1 | 0.17
Cc1ccc2oc(-c3cccc(N)c3C)nc2c1 | 2.07
O=S(=O)(Nc1ccc(O)c(-c2c(O)ccc3ccccc23)c1)c1ccc(Cl)cc1 | 8.46*
COc1ccc(C2Nc3ccccc3-c3nnc(SC)nc3O2)cc1OC (centres undefined) | 2.44
O=[N+]([O-])C1=Cc2ccccc2OC1c1ccccc1Cl (centres undefined) | 2.49
Cn1ncc(Br)c1NC(=O)c1ccccc1 | 0.45
COC(=O)c1ccc(C(=O)OC)c(NC(=O)Nc2ccc(F)cc2)c1 | 0.73
O=C(Oc1ccc2oc(=O)sc2c1)c1ccc(Br)cc1 | -0.22
CCOc1nc(C)ccc1-c1noc(-c2ccc(OC)c(OC)c2)n1 | 0.4
CS/C(=C(/C#N)S(=O)(=O)C(C)C)N1CCOCC1 | -1.28
CN(C(=O)Nc1cc(Cl)cc(Cl)c1)C1CCCCC1 | -0.7
CCCCOc1ccc(C2c3c(oc4ccccc4c3=O)C(=O)N2c2nnc(C)s2)cc1 (centres undefined) | -0.34
COc1ccc(OCc2nc(-c3cccs3)no2)cc1 | 0.06
Clc1ccc(OCOc2ccc(Cl)cc2)cc1 | -0.52
CS/C(=C(/C#N)S(=O)(=O)c1ccc(Cl)cc1)N1CCSCC1 | -4.21
CCOC(=O)c1c(Nc2ccccc2OC)sc(C(=O)c2ccccc2)c1N | -0.29
O=C(O)Cn1c(SCc2ccccc2)nc2ccccc21 | 1.23
COc1ccc(CN2COc3ccc(Br)cc3C2)cc1 | 2.5
SMILES | Dicer inh
O=C(CC1(O)C(=O)N(CCc2ccccc2)c2ccc(Br)cc21)c1ccncc1 (centres undefined) | 3.65*
CN(C)/C=C(\C(=O)c1cccc(C(F)(F)F)c1)c1nnnn1-c1ccccc1 | -1.69
CN(C)c1cc(NC(=O)Nc2ccccc2)c2ccccc2n1 | 1.11
O=C(NCc1ccc2c(c1)OCO2)C(C(=O)c1ccc(F)cc1)n1ccccc1=O (centres undefined) | -1.26
O=C1C=C(NCCc2ccccc2)CC(c2ccco2)C1 (centres undefined) | 5.65*
CCOC(=O)CSc1nnnn1-c1ccc(C(=O)O)cc1 | -0.4
COc1ccc(-c2csc(Nc3ccc(N(C)C)cc3)n2)cc1 | 0.27
CC(C)(C)Nc1c([N+](=O)[O-])c(=O)sc2ccccc12 | -0.95
Clc1cccc(-c2nc(-c3ccccc3)ncc2-c2nnnn2-c2ccccc2)c1 | -0.15
Oc1[nH]c2ccccc2c1N=Nc1nc(-c2ccc(Br)cc2)cs1 | 4.76
Cc1cc(C)nc(SCC(=O)n2c(C)c(C)c3ccccc32)n1 | 1.34
Cc1ccc(Cl)cc1N1C(=O)CC(C)(C)CC1=O | 7.19
COC(=O)c1ccc(COCOCc2ccc(C(=O)OC)o2)o1 | 0.87
c1ccc(-c2nc(NCCCN3CCOCC3)c3ccccc3n2)cc1 | 1.96
CCOC(=O)c1cc(-c2ccc(Cl)cc2)oc1C | -1.39
COc1ccc2ccccc2c1Br | -1.28
O=C(NCc1c(Cl)cccc1Sc1ccc(Cl)cc1)Nc1ccccc1 | 1.09
Nc1ccc(-c2nc3ccc(C(=O)O)cc3s2)cc1 | 0.3
c1ccc(-c2nsc(N3CCCC3)n2)cc1 | 3.01*
O=C1CC(c2cccc(Br)c2)Nc2ccc3ccccc3c21 (centres undefined) | 3.42*
Fc1cccc(NC(=S)NN=C2CCCCCC2)c1 | 4.2*
CC1=C(C(=O)OCC2CCCO2)C(c2cccc(Oc3ccccc3)c2)C2=C(CCCC2=O)N1 (centres undefined) | 1.11
O=S(=O)(NCCCCNS(=O)(=O)c1cccc2cccnc12)c1cccc2cccnc12 | 5.54*
Nc1nc2ccc(Oc3ccc4nc(N)sc4c3)cc2s1 | 3.68*
CCN1C(=O)C2(/C(=C(/O)c3ccc(OC)cc3)C(=O)C(=O)N2CCOC)c2ccccc21 (centres undefined) | 0.23
Cc1cc(N/C=C(\C#N)C(=O)c2cc(C)oc2C(F)(F)F)no1 | -0.22
COc1ccc(-c2nc3n(n2)C(c2ccc(OC)c(OC)c2)C2=C(CC(C)(C)CC2=O)N3)cc1OC (centres undefined) | -4.42
